Measurements reported in ChEMBL document CHEMBL1961873, “Compounds: GSK PKIS; Assays: Nanosyn kinase panel” (2012).

Legend:
[1] = target: Leukocyte tyrosine kinase receptor (Homo sapiens) (UniProt P29376); conditions: at 1 µM;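 further: each value is the mean inhibition of LTK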
[2] = target: Tyrosine-protein kinase Lyn (Homo sapiens) (UniProt P07948); conditions: at 0.1 µM
[3] = target: Tyrosine-protein kinase Lyn (Homo sapiens) (UniProt P07948); conditions: at 1 µM
[4] = target: Tyrosine-protein kinase Lyn (Homo sapiens) (UniProt P07948); conditions: at 0.1 µM; remark: listed apart in the source
[5] = target: Tyrosine-protein kinase Lyn (Homo sapiens) (UniProt P07948); conditions: at 1 µM; remark: listed apart in the source
[6] = target: T1, Tyrosine-protein kinase Mer (Homo sapiens) (UniProt Q12866); conditions: at 0.1 µM
T1 sequence (whole entry): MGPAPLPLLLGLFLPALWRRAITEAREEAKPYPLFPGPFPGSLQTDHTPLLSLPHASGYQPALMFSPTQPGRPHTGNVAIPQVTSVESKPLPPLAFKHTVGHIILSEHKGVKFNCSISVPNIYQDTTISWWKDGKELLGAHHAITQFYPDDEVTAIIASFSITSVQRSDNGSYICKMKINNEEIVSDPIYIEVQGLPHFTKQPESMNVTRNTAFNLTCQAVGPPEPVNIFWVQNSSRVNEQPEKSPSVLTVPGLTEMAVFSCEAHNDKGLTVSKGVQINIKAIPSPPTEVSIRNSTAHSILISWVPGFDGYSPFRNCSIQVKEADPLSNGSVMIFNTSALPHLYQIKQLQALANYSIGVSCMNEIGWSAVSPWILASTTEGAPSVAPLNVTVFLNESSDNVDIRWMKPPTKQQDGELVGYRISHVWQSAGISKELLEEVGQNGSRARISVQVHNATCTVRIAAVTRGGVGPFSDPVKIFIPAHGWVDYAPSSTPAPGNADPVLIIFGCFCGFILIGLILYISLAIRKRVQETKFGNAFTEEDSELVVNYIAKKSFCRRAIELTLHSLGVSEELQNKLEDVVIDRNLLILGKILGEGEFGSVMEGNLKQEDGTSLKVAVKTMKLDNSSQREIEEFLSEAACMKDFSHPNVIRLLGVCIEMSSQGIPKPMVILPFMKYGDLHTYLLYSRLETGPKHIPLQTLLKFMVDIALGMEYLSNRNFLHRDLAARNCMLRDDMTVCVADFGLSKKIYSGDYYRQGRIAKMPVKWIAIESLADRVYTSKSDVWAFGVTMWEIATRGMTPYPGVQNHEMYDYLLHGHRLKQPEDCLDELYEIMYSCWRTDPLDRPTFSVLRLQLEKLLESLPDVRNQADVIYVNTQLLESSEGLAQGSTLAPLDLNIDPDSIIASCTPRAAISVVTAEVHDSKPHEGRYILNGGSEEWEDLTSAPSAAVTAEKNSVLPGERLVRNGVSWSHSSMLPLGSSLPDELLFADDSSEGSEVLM

[7] = target: T1, Tyrosine-protein kinase Mer (Homo sapiens); conditions: at 1 µM
[8] = target: Hepatocyte growth factor receptor (Homo sapiens) (UniProt P08581); conditions: at 0.1 µM
[9] = target: Hepatocyte growth factor receptor (Homo sapiens) (UniProt P08581); conditions: at 1 µM
[10] = target: T2, Muscle, skeletal receptor tyrosine-protein kinase (Homo sapiens) (UniProt O15146); conditions: at 0.1 µM
T2 sequence (whole entry): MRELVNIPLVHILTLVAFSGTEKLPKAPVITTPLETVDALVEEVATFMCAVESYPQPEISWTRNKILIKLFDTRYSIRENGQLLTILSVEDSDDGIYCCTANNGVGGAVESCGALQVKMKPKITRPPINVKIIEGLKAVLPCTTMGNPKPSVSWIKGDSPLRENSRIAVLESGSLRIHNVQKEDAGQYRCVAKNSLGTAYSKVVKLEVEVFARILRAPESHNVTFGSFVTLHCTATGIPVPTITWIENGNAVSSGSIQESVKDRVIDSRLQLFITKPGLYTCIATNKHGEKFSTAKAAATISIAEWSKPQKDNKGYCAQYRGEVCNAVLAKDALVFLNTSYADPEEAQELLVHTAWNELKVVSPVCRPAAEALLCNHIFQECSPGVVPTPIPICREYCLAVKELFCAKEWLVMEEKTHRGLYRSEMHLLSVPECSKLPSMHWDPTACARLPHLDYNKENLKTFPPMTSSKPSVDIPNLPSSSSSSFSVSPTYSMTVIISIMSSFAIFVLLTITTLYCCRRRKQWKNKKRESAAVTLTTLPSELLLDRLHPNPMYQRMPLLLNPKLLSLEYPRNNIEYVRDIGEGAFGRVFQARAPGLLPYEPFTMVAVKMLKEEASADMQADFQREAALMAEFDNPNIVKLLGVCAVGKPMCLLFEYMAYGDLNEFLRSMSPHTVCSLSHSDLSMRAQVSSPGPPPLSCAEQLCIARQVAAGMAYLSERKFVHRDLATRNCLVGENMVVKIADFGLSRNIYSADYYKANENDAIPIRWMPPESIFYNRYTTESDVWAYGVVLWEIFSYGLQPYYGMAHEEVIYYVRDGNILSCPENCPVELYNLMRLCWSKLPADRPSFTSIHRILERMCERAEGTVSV

[11] = target: T2, Muscle, skeletal receptor tyrosine-protein kinase (Homo sapiens); conditions: at 1 µM
[12] = target: Platelet-derived growth factor receptor alpha (Homo sapiens) (UniProt P16234); conditions: at 0.1 µM
[13] = target: Platelet-derived growth factor receptor alpha (Homo sapiens) (UniProt P16234); conditions: at 1 µM
[14] = system: Platelet-derived growth factor receptor alpha (Homo sapiens), P16234 [D842V]; conditions: at 0.1 µM
[15] = system: Platelet-derived growth factor receptor alpha (Homo sapiens), P16234 [D842V]; conditions: at 1 µM
[16] = system: Platelet-derived growth factor receptor alpha (Homo sapiens), P16234 [T674I]; conditions: at 0.1 µM
[17] = system: Platelet-derived growth factor receptor alpha (Homo sapiens), P16234 [T674I]; conditions: at 1 µM
[18] = system: Platelet-derived growth factor receptor alpha (Homo sapiens), P16234 [V561D]; conditions: at 0.1 µM
[19] = system: Platelet-derived growth factor receptor alpha (Homo sapiens), P16234 [V561D]; conditions: at 1 µM
[20] = target: Platelet-derived growth factor receptor beta (Homo sapiens) (UniProt P09619); conditions: at 0.1 µM;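 further: reported value is the mean percent inhibition of the kinase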

Chain of Leukocyte tyrosine kinase receptor (Homo sapiens) (P29376 whole entry): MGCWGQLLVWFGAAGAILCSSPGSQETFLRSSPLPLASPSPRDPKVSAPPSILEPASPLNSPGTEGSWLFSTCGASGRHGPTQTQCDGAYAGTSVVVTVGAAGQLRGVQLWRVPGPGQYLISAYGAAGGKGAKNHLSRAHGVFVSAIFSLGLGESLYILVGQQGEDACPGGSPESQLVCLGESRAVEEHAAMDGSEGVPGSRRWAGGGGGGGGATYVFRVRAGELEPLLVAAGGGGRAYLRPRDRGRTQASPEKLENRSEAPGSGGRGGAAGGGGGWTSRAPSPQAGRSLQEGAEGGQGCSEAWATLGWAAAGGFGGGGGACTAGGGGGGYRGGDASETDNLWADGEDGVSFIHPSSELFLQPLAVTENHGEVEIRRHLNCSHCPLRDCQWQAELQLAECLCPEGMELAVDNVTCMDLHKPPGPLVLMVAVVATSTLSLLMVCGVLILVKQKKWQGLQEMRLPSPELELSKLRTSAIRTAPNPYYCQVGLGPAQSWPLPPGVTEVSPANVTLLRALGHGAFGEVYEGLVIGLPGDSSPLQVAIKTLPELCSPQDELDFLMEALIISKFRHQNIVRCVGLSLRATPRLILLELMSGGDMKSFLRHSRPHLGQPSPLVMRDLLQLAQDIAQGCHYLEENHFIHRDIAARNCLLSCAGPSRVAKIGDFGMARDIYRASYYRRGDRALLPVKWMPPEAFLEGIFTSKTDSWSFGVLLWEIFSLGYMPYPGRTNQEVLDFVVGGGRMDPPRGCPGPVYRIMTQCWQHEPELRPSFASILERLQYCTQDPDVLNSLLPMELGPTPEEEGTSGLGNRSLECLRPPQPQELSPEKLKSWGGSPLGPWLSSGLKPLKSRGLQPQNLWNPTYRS
Chain of Platelet-derived growth factor receptor alpha (Homo sapiens), P16234 [V561D] (P16234 whole entry V561D): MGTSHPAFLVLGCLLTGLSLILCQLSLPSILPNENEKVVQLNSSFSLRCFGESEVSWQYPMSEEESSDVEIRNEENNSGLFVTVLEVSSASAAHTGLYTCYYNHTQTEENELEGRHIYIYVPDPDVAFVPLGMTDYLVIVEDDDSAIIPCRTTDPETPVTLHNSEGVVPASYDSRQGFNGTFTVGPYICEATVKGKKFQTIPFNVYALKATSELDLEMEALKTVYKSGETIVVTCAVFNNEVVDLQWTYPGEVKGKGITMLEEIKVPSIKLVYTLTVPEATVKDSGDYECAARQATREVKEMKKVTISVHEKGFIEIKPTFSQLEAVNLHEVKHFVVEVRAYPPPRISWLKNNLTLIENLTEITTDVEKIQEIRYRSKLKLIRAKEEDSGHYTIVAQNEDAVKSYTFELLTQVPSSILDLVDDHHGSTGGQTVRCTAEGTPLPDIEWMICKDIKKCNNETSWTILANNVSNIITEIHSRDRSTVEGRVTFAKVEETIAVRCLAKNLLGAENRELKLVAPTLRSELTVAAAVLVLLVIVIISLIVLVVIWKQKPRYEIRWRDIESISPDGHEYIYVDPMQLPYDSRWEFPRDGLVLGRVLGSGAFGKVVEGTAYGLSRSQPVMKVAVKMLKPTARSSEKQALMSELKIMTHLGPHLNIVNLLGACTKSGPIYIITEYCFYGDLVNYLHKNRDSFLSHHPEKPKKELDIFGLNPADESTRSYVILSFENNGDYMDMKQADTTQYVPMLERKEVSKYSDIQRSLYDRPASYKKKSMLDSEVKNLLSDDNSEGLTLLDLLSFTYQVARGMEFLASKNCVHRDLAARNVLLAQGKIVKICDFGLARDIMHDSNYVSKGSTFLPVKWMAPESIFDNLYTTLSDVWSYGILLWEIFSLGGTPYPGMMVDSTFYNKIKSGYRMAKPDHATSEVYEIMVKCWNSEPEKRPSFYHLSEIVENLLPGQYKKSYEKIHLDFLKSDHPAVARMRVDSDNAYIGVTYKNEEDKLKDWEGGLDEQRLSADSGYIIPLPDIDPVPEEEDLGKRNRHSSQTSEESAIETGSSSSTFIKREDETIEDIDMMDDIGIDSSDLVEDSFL
Chain of Platelet-derived growth factor receptor alpha (Homo sapiens), P16234 [D842V] (P16234 whole entry D842V): as the sequence (P16234 whole entry V561D) above, with D561V, D842V counted along it
Chain of Tyrosine-protein kinase Lyn (Homo sapiens) (P07948 2-512 limits assumed): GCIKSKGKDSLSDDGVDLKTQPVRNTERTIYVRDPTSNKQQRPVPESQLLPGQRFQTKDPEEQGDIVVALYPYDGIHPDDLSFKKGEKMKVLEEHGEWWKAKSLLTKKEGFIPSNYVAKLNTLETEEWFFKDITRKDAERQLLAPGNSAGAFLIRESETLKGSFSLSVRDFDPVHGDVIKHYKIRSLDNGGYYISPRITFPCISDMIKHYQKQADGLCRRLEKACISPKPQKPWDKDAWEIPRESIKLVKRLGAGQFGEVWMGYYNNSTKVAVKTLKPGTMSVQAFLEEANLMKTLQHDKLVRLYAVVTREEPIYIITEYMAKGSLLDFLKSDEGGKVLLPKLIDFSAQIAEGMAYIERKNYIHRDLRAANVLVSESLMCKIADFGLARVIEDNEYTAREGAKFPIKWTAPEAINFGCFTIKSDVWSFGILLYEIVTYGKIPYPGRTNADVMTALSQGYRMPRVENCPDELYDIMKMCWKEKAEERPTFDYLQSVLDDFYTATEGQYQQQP
Chain of Platelet-derived growth factor receptor alpha (Homo sapiens) (P16234 whole entry): as the sequence (P16234 whole entry V561D) above, with D561V counted along it

Compound	inhibition [1] [%]	inhibition [2] [%]	inhibition [3] [%]	inhibition [4] [%]	inhibition [5] [%]	inhibition [6] [%]	inhibition [7] [%]	inhibition [8] [%]	inhibition [9] [%]	inhibition [10] [%]	inhibition [11] [%]	inhibition [12] [%]	inhibition [13] [%]	inhibition [14] [%]	inhibition [15] [%]	inhibition [16] [%]	inhibition [17] [%]	inhibition [18] [%]	inhibition [19] [%]	inhibition [20] [%]
Cc1ccc(-c2cc3c(NC(=O)C4CC4)ncnc3o2)cc1	3.83	5.46	6.63	2.61	5.69	2.35	6.56	4.71	4.06	2.65	7.78	13.9	38.1	7.31	29.8	6.86	32.7	8.94	31.9	8.16
CCCNc1cccc(-n2ncc3c(N/N=C/c4ccncc4)ncnc32)c1	4.23	18	69.6	15.4	64.8	6.21	25.6	12.6	49	8.51	49.9	29.4	78.4	16.3	71	11.7	38.2	15.3	68.4	27.1
CC1=C(C(=O)Nc2ccc3[nH]nc(C)c3c2)C(c2ccc(C(F)(F)F)cc2)CC(=O)N1 (stereo not given)	3.55	4.49	6.25	1.98	3.89	2.17	5.55	1.4	17.3	5.25	23.7	7.08	19.3	2.09	6.76	2.02	1.41	-0.51	8.12	8.62
CN1CCC(n2cnc(-c3ccc(F)cc3)c2-c2ccnc(NCCO)n2)CC1	5.36	5.64	7.19	3.08	5.79	2.22	7.18	0.32	10.6	3.32	3.41	13.6	14.4	5.63	8.15	7.46	9.01	7.95	3.97	8.62
N#Cc1cccc(Nc2ncc(-c3ccccc3)o2)c1	3.55	3.97	10.5	2.56	9.05	0.53	4.24	2.46	5.36	1.86	2.86	5.63	17	1.11	3.47	6.26	36.3	16.2	36.8	7.37
OCCCNc1nccc(-c2c(-c3ccc(F)cc3)nn3cc(C(F)(F)F)ccc23)n1	-0.25	3.88	7.02	3	4.51	0.89	5.36	1.57	5.11	2.96	6.98	10.9	15.3	2.53	5.03	4.67	6.04	0.23	6.06	6.16
COc1cc(N2CCN(C(C)C)CC2)ccc1Nc1nc(Nc2cccc3ncccc23)c2cc[nH]c2n1	80.2	0.41	2.82	0.31	2.18	0.54	2.09	-2.89	-1.9	5.11	9.48	2.96	15.3	0.2	5.09	2.09	2.26	3.08	14.8	1.3
Cn1c(-c2nonc2N)nc2cnccc21	4.18	4.05	2.29	2.97	1.52	1.12	3.84	3.78	3.65	2.14	5.28	2.63	7.48	2.81	4.99	4.72	6.95	1.45	3.93	1.55
CCOc1ccc2c(-c3ccnc(Nc4cc(OC)cc(C(F)(F)F)c4)n3)cnn2n1	1.37	2.55	5.91	0.62	4.08	1.11	4.18	4.49	5.18	0.02	5.37	6.45	30	2.97	18.4	2.28	8.05	6.9	33.4	7.05
Fc1cccc(COc2ccc(Nc3ncncc3C#Cc3ccccc3)cc2Cl)c1	4.63	6.26	7.71	2.8	7.49	0.06	2.67	8.24	5.53	3.76	3.28	13	12.4	5.22	4.74	8.12	9.74	8.16	5.45	6.95
CCS(=O)(=O)c1ccc(OC)c(Nc2ncc(-c3cccc(C(C)=O)c3)o2)c1	3.34	11.3	45.5	7.74	40.8	1.15	2.12	1.95	7.9	2.82	4.06	23.2	68	20.1	72.8	7.08	8.46	22.1	68.2	53.7
c1ccc(-c2n[nH]cc2-c2ccnc(-c3ccc(OCCn4ccnc4)cc3)c2)nc1	2.53	2.2	16.3	0.89	12.3	0.8	2.68	4.9	0.98	0.34	4.35	14.2	64.6	23.5	76.1	6.06	6.32	17.8	57	15.3
Cc1nnc(-c2cccc(-c3ccc(C(=O)NCC4CC4)cc3)c2)o1	4.76	7.2	5.98	3.09	5.48	0.22	0.56	3.78	7.87	2.8	6.37	13.9	15.2	2.78	5.47	6.98	11.6	4.66	3.3	5.4
